Screening data: PubChem BioAssay, National Center for Advancing Translational Sciences (NCATS)
ELG1 DNA repair: qHTS screen for small molecules that inhibit ELG1-dependent DNA repair in human embryonic kidney (HEK293T) cells expressing luciferase-tagged ELG1; 2.3% of 330,000 active; HEK293T ELG1-luciferase reporter, luminescence, 16 h; DNA damage induced by 5-fluorouridine; Potency, µM (titrated, usually from 46.1 µM), without a hit: top-dose activity change, negative = inhibition, hits mostly inhibitors; note: potency is the fitted concentration of half-maximal effect; nearly all actives have a fitted effect of over 55% in size
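HEK293T cells expressing luciferase-tagged ELG1 (2,000/well) received 5-Fluorouridine plus compound or DMSO for 16 hr at 37 °C. Luciferase was read by ONE-Glo luminescence after 30 min at room temperature.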
DT40 TDP1 no CPT: qHTS for Inhibitors of human tyrosyl-DNA phosphodiesterase 1 (TDP1): qHTS in cells in absence of CPT | 15% of 420,000 active | Potency, µM (doses to about 46.2 µM), for the others: top-dose activity change, negative = growth inhibition, hits mostly inhibitors | DT40 Tdp1-/- hTDP1 cells, no CPT, ATP luminescence, 48 h | AID 686978, 2013; note: potency is the fitted concentration of half-maximal effect; nearly all actives have a fitted effect of over 55% in size
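Stably hTDP1-transfected Tdp1-null chicken DT40 cells were treated with library compounds minus camptothecin and grown for at least 48 hr at 37 °C, after which cellular ATP was quantified by luminescence.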
IL-1B inflam inh: qHTS for Inhibitors of Inflammasome Signaling: IL-1-beta AlphaLISA Primary Screen. activity change, % at 57.5 µM. 4.7% of 360,000 active. THP-1 LPS/ATP IL-1B secretion, AlphaLISA, 16 h; stronger effect = lower value. AID 743279, 2014; in the data active = activity change below about -50%; inconclusive = mostly about -30% to -49%
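THP-1 cells pretreated 1 hr with compounds (up to 57.5 uM final), then stimulated with LPS (250 ng/mL final) plus ATP (1.25 mM final); secreted IL-1B measured by AlphaLISA after 16 hr, decreased signal indicating inhibition.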
DT40 TDP1 CPT: qHTS for Inhibitors of human tyrosyl-DNA phosphodiesterase 1 (TDP1): qHTS in cells in presence of CPT. Potency, µM (titrated, usually from 46.2 µM), for inactives: top-dose activity change, negative = growth inhibition, actives largely listed as inhibitors. chicken DT40 Tdp1-/-;hTDP1 cells + 20 nM CPT, ATP luminescence, 48 h. 12% of 420,000 active; note: potency is the fitted concentration of half-maximal effect; nearly all actives have a fitted effect of over 55% in size
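Chicken DT40 Tdp1-/- cells complemented with human TDP1, 400 cells/well, exposed to compounds plus 20 nM camptothecin for at least 48 h at 37 C; viability read as ATP content by CellTiter-Glo luminescence.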
HT1080NT lethal: qHTS for induction of synthetic lethality in tumor cells producing 2HG: qHTS for the HT-1080-NT fibrosarcoma cell line | HT-1080-NT fibrosarcoma viability, CellTiter-Glo ATP luminescence, 48 h | Potency, µM (top dose mostly 46.1 µM), for the others: top-dose activity, negative = less viability, actives largely listed as cytotoxic | 1.6% of 360,000 active;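 note: NT is the 2HG producing partner of a matched IDH1 knockdown line; potency is the fitted concentration of half-maximal effect; 0% = DMSO-treated cells and -100% = media-only wells without cells; nearly all actives have a fitted effect of over 55% in size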
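HT-1080-NT; 750 cells/well; 5% FBS RPMI; 48 h compound, 37 degrees C; CellTiter-Glo luminescence; curve fitting and curve-class assignment.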
HT1080 IDH1KD tx: qHTS for induction of synthetic lethality in tumor cells producing 2HG: qHTS for the HT-1080-IDH1KD cell line; HT-1080 IDH1 knockdown viability, ATP luminescence, 48 h; Potency, µM (series often up to 46.1 µM), without a hit: at the highest dose activity, negative = toxicity, most hits filed as cytotoxic; 2% of 360,000 active;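 note: potency is the fitted concentration of half-maximal effect; 0% = DMSO wells and -100% = cell-free medium wells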
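% activity derives from luminescence (CellTiter-Glo), normalised to DMSO and no-cell wells. HT-1080-IDH1KD cells, 750/well, had 48 h compound exposure at 37 °C.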
Numbers without * were called inactive; u = inconclusive; x = not tested or not shown. Only some compounds are listed: those with a hit (about 19% of all), similar ones and a draw of the others. Unless noted, calls come from the whole dose curve; as a rule, active = well fitted curve in the direction sought with a large enough effect; inconclusive = small, poorly fitted or top-dose-only effect, or another doubt; inactive = no such curve, though single readings can be large; an effect the other way counts as inactive or inconclusive. Unless noted, % is set by controls: 0 for no effect and ±100 for the full control effect.

SMILES	ELG1 DNA repair	DT40 TDP1 no CPT	IL-1B inflam inh	DT40 TDP1 CPT	HT1080NT lethal	HT1080 IDH1KD tx
Cc1ccc(CSC2=Nc3ccccc3C3=NC(CCC(=O)NC4CCCCC4)C(=O)N23)cc1 (stereo not given)	x	u	x	23µM*	x	x
CC(=O)N1CCC(N(Cc2ccco2)C(=O)Nc2ccc(Br)cc2F)CC1	x	-24%	x	-12%	x	x
COC(=O)Cn1nnnc1-c1nc2cc(C)c(C)cc2[nH]c1=O	x	-22%	50	-14%	18%	8%
COc1ccc2c(CNCc3cccs3)c(C(=O)O)n(Cc3ccccc3F)c2c1	x	-28%	x	u	x	x
CCN(CC)C(=S)Oc1ccc(Cl)cc1Cl	0%	-11%	18	-1%	4%	13%
O=C(N/N=C/c1cn(-c2ccccc2)nc1-c1cccs1)c1ccc(Cl)cc1	u	u	-29	u	-9%	-17%
CCOc1ccc(CNCc2c(C(=O)O)n(Cc3ccccc3F)c3cc(OC)ccc23)cc1	x	5.8µM*	x	18µM*	x	x
CC1(Cc2ccccc2C#N)C(=O)Nc2ccc(-c3ccccc3)cc21 (stereo not given)	x	u	-18	u	-25%	u
CCCc1nc2c3ccccc3ccn2c1Cc1ccccc1	x	21µM*	29	18µM*	u	u
Cc1cc(C(=O)OCC(=O)c2ccc3c(c2)NC(=O)CO3)c2ccccc2n1	-22%	-1%	38	-2%	0%	0%
CC#CCOC(=O)c1c(C)nc2sc3c(c2c1N)CC[C@@H](O)C3	x	11µM*	x	-59%	x	x
Cc1ccc(-c2csc3ncnc(NCCN4CCOCC4)c23)cc1	u	23µM*	-65*	u	-28%	-20%
Cc1ccc(N(Cc2ccc([N+](=O)[O-])cc2)C(=O)c2ccco2)cc1	-1%	u	-15	-27%	-18%	-2%
CN1CCN(S(=O)(=O)c2cc(C(F)(F)F)ccc2Cl)CC1	0%	-2%	9	5%	8%	16%
S=c1[nH]nc(-c2ccc(Br)o2)n1Cc1ccccc1	u	21µM*	-7	u	-1%	u
CC(C)NC(=O)c1cc(C2CCCCN2S(=O)(=O)c2ccc(F)cc2F)on1 (stereo not given)	x	u	23	-10%	17%	2%
Brc1ccccc1OCCCn1cnc2ccccc21	u	-26%	-25	u	-12%	-2%
CCN(C(=O)CSc1nnc(-c2cc(OC)c(OC)c(OC)c2)o1)c1ccccc1	x	5.8µM*	x	15µM*	x	x
Cc1cc(C)c(C)c(S(=O)(=O)N2CCN(C(=O)c3cc(=O)[nH]c4ccccc34)CC2)c1C	u	13µM*	0	u	u	u
COC(=O)N1c2ccccc2CCc2ccccc21	u	16µM*	4	21µM*	u	u
CCOc1ccc(-c2csc(NC(=O)CSC3=NC(=O)CN3C(C)=O)n2)c2ccccc12	u	-30%	-19	1%	-4%	4%
NC(=Nc1ccccc1)N(c1ccccc1)c1ccccc1	x	13µM*	6	u	-1%	-17%
CCOc1ccc(S(=O)(=O)Nc2cc3c(C(=O)OC)c(COC)oc3c3ccccc23)cc1	x	3.7µM*	x	5.2µM*	x	x
COc1cccc(N2CCN(c3ccc4nnc(CCC(=O)Nc5ccc(F)cc5)n4n3)CC2)c1	-2%	u	20	6%	-4%	0%
CCOc1ccc(Nc2nc3cc(S(=O)(=O)N(CC)CC)ccc3o2)cc1	u	7.3µM*	43	5.8µM*	u	u
SMILES	ELG1 DNA repair	DT40 TDP1 no CPT	IL-1B inflam inh	DT40 TDP1 CPT	HT1080NT lethal	HT1080 IDH1KD tx
COc1ccc(C2=C(C)C(=O)N(Cc3ccc(C(=O)NC(C)c4ccccc4)cc3)S2(=O)=O)cc1 (stereo not given)	x	-20%	x	-12%	x	x
Cc1ccc(C)c(N2CCN(C(=O)c3ccc4nc(-c5ccco5)c(-c5ccco5)nc4c3)CC2)c1	u	23µM*	u	u	u	u
CC1(C)Cc2c(cnn2-c2ccc(F)cc2)C(NC(=O)CCC(F)(F)F)C1 (stereo not given)	-5%	-16%	-13	-18%	-2%	0%
CNC(=O)c1ccc(NC(=O)Cc2ccc(S(=O)(=O)N3CCOCC3)s2)cc1	0%	-21%	0	-2%	0%	-4%
Cc1onc(-c2c(Cl)cccc2Cl)c1C(=O)NN1CCCCCC1	u	-29%	x	9%	11%	12%
CC1CCCCN1c1nc(-c2ccncc2)nc2ccccc12 (stereo not given)	-35%	18µM*	-14	u	u	29µM*
CC(C)C1C(=O)N(Cc2cn(CCC3OCCO3)nn2)CCS(=O)(=O)N1Cc1ccc(-c2ccc(F)nc2)cc1 (stereo not given)	x	16µM*	8	u	1%	1%
COCCNC(=O)C(Cc1c[nH]c2ccccc12)NC(=O)OCc1ccccc1 (stereo not given)	-2%	-16%	52	9%	8%	0%
CCOC(=O)c1c(/N=C/C2=C(O)CC(C)(C)CC2=O)sc(C(C)=O)c1C	u	25%	-8	-3%	0%	-2%
CCc1c(C)sc2nc(SCC(=O)Nc3cc(C)on3)n(CCOC)c(=O)c12	-2%	1.2µM*	-5	u	10%	12%
CCCCCCCCN1C(=O)[C@H](CC(=O)NCc2ccc(OC)c(OC)c2)C[C@@]2(C(=O)OCC)CCCC=C12	x	u	-77*	u	u	u
COC1=CC(=O)c2c(ccc3ncnc(N)c23)C1=O	x	0.29µM*	-112*	0.21µM*	4.1µM*	2.9µM*
Cc1cccc(N(C)S(=O)(=O)c2ccc(-c3cnc(C4CC4)o3)cc2)c1	-22%	0.037µM*	112	0.029µM*	0.052µM*	u
CCCCNc1ccc(C(CC(N)=O)NC(=O)Cc2cccc3ccccc23)cc1[N+](=O)[O-] (stereo not given)	6%	-21%	-1	-7%	10%	7%
